Measurements taken from PubChem BioAssay AID524 (The Scripps Research Institute Molecular Screening Center, 2006).
About 95 (0.1%) of roughly 65,000 compounds were called active. The full list was thinned out, with actives kept by preference. Values without a mark were called inactive.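 The calls were made as follows: active = inhibition above the screen-wide mean inhibition plus 3 SD (cut at about 21% in these data); inactive = the rest.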

The compounds below were run against cAMP-dependent protein kinase catalytic subunit alpha (Homo sapiens) (UniProt P17612) (assay: inhibitors of human PKA kinase activity, primary screen, biochemical, ATP-depletion luminescence, Kemptide substrate (AID 524)). Conditions: PKA Kemptide phosphorylation, Kinase-Glo ATP luminescence; at 6 µM; active compounds read high.

SMILES | inhibition
Cc1nc(N2CCN(c3ncccn3)CC2)c2oc3ccccc3c2n1 | 8.8%
Cc1ccc(S(=O)(=O)N2CCOCC2)cc1C(=O)NCc1ccc(F)cc1 | 8.8%
O=C(CN1CCN(C2CCCCC2)CC1)Nc1ccccc1N1CCCCC1 | 1.9%
O=C1c2ccccc2C(=O)N1c1ccccc1S(=O)C(F)(F)F (centres undefined) | -0.9%
CCCCCCn1c(SCC(=O)c2ccccc2)nc2c1c(=O)[nH]c(=O)n2C | 7.8%
Cc1cc(C(=O)OCC(=O)NCc2ccco2)c(C)n1-c1ccccc1 | 0.4%
O=C(O)COc1nsnc1N1CCOCC1 | -0.4%
CC1(C)Cc2cccc(OCC(=O)Nc3nccs3)c2O1 | 9.4%
O=S(=O)(NCc1ccc2c(c1)OCO2)c1cccc2nsnc12 | 5.1%
Cc1cc(C)cc(NC(=O)N2CCC(NC(=O)c3ccc(F)cc3)CC2)c1 | 5.9%
N#Cc1nc(COc2ccc(Cl)cc2)oc1N1CCCC1 | -3%
O=C(NCCC1=CCCCC1)C1CCN(Cc2cnn(-c3ccccc3)c2-n2cccc2)CC1 | 6.6%
COc1ccc2nc(NC(=O)c3ccc(Br)s3)sc2c1 | -4.9%
O=c1c2ccccc2nnn1CSc1nc2sc3c(c2c(=O)n1CC1CCCO1)CCC3 (centres undefined) | 6.1%
CN(C(=O)c1ccno1)c1nnc(-c2cccnc2)s1 | 2.6%
Cc1cc(/C=N/n2cnnc2)c(C)n1-c1cccc(C(=O)O)c1 | 7.1%
O=C(Nc1nc(-c2ccncc2)cs1)C1COc2ccccc2O1 (centres undefined) | 103% (active)
COc1ccc(OC)c2[nH]c(=O)c(CCNC(=O)C(C)(C)C)cc12 | 2.9%
COc1cccc(-n2cc(C(=O)O)c3ccccc3c2=O)c1 | 12.3%
COC(=O)c1ccc(NC(=O)c2ccco2)cc1 | -3.7%
Nc1nnc(SCCN2C(=O)c3ccccc3S2(=O)=O)s1 | 6.6%
COc1cccc(Nc2nnc(SCC(=O)N3CC(C)OC(C)C3)s2)c1 (centres undefined) | 6%
COc1cc2[nH]c(=S)n(Cc3ccc(C)o3)c(=O)c2cc1OC | 1.2%
CC(C)Cc1ccc(S(=O)(=O)N2CCN(C(=O)c3ccco3)CC2)cc1 | 7%
O=C(Oc1ccccc1)c1ccc2nccnc2c1 | 18.8%

SMILES | inhibition
COc1ccccc1N1CCN(C(=O)c2cn(-c3ccccc3)nc2-c2cccnc2)CC1 | -9.3%
CN(CC(=O)NC1CCCCC1)S(=O)(=O)c1ccc(Br)s1 | 4%
O=C(NCc1ccc2c(c1)OCO2)c1cc2c(s1)CS(=O)(=O)C2 | 5.5%
CCOC(=O)CN1C(=O)C(O)(CC(=O)c2ccccn2)c2ccccc21 (centres undefined) | 10.4%
CN1CCc2c(sc3c2c(NCc2ccco2)nc2nnnn23)C1 | 4.3%
COc1cc(C2C3C(=O)N(c4ccccc4)C(=O)C3ON2c2ccccc2)ccc1O (centres undefined) | 4.7%
COc1ccc(-c2cc3ccc(OCc4nn[nH]n4)cc3oc2=O)cc1 | 6.3%
CCc1ccc(CCC(=O)Nc2ccc(S(N)(=O)=O)cc2)o1 | -0.9%
c1ccc(-c2oc3ncnc(N4CCOCC4)c3c2-c2ccccc2)cc1 | 7.5%
CCc1cc(Br)ccc1NC(=O)C1CCCO1 (centres undefined) | 12.3%
c1ccc(CCn2nnnc2CN2CCN(C3CCCC3)CC2)cc1 | -3.2%
CC(=O)Oc1ccc(C(=O)Nc2nccs2)cc1 | -2.3%
Cc1ccc2c(c1)sc1ncc(NC(=O)c3ccccc3)c(=O)n12 | -1.3%
CCOC(=O)c1ccc(N2C(=O)CC(Sc3nc(O)c(CC)c(=O)[nH]3)C2=O)cc1 (centres undefined) | 7.3%
Cn1c(=O)c(C(=O)Nc2ncccn2)c(O)c2ccccc21 | -3.8%
Cc1cc(C)c(C#N)c(SCc2ccc3c(c2)OCO3)n1 | 7.3%
Cc1noc(C)c1C(=O)OCC(=O)/C=C1\N(C)c2ccccc2C1(C)C | 6.8%
Cc1nc(SC(C)C)[nH]c(=O)c1Cc1ccccc1 | 5.4%
CC(=O)c1cc2c(cc1N)OCO2 | 1.2%
Cc1ccccc1C(=O)NCCN=C1NS(=O)(=O)c2ccccc21 | 11.6%
CCOc1nc(-c2ccc(OC)cc2)ccc1-c1noc(-c2cc(OC)c(OC)c(OC)c2)n1 | -0.3%
Cn1cccc1C(=O)NC(=O)COC(=O)Cc1coc2ccc3ccccc3c12 | 5.5%
Cn1c(SCC(=O)Nc2cccc(NC(=O)c3cccs3)c2)nnc1-c1ccncc1 | 12.7%
CC(C)(C)c1ccc(C(=O)CSc2ncn[nH]2)cc1 | 7.8%
CN1CCCc2cc(C#N)c(=O)[nH]c21 | 11.8%

SMILES | inhibition
C=CCNC(=O)C12CC3CC(C1)CC(C(=O)NCC=C)(C3)C2 | -3.4%
COc1cc(-n2c(C)nc3cc(C(=O)NCc4ccco4)ccc32)cc(OC)c1OC | 5.2%
O=C(NCCCNCc1ccccc1)c1ccc(/C=N/O)nc1 | 9.9%
Cn1c(=NC(=O)CSCC(=O)N2CCOCC2)sc2ccccc21 | 7.1%
COc1ccc2c(CC(=O)Nc3nnc(C4CC4)s3)coc2c1 | 10.2%
CCOCC(=O)Nc1cc(OC)c(Cl)cc1OC | 5.6%
CCCCNc1nc2c(c(=O)[nH]c(=O)n2C)n1CCOc1ccccc1 | -1.2%
Cc1nc(C)c(C(=O)Nc2cccc(C)c2C)o1 | -2.6%
COc1ccc(C2/C(=C(/O)c3ccc(OC(C)C)cc3)C(=O)C(=O)N2CCCN2CCOCC2)cc1 (centres undefined) | 3.6%
CN(Cc1ccccc1)c1nc2c(c(=O)[nH]c(=O)n2C)n1CCSc1nc2ccccc2[nH]1 | 2.7%
CC(=O)Nc1ccc(-c2cn3cccnc3n2)cc1 | 3.9%
CN(C(=O)COc1ccccc1)c1nnc(-c2ccncc2)s1 | 29.1% (active)
CSc1ccc(NC(=O)N2CC(C)OC(C)C2)cc1 (centres undefined) | 10.1%
Cc1ccccc1-n1c(SCC(=O)NCc2cccs2)nnc1-c1ccncc1 | 11.7%
O=P(c1cccs1)(c1cccs1)c1cccs1 | 3.3%
CC1(C)CC(=O)C(C=NCc2cccnc2)=C(O)C1 | 7%
CC1=NC2(CCCc3c2no[n+]3[O-])N(O)C1(C)C (centres undefined) | -8%
COc1cccc2cc(C(C)N(CCCN3CCOCC3)C(=O)Nc3ccc(Cl)cc3)oc12 (centres undefined) | 0.5%
Cc1cccc(CC(=O)Nc2c3c(nn2-c2cccc(Cl)c2)CS(=O)C3)c1 (centres undefined) | 9.5%
CC(=O)Nc1cccc(NC(=O)c2c(-c3ccccc3)noc2C)c1 | -5.3%
COC(=O)C(C)N(C#N)c1nc(C)nc(C)n1 (centres undefined) | -1.3%
CC(C)CNS(=O)(=O)c1ccc(OCC(=O)Nc2ccc3c(c2)OCO3)c(Cl)c1 | 4.9%
CC(=O)Nc1cc2ccc(OC(C)=O)cc2oc1=O | 5.7%
O=C(COC(=O)c1ccc2c(c1)OCCO2)NCc1ccccc1 | 5.2%
COc1ccc(C)c2sc(=NC(=O)c3ccc(C#N)cc3)n(C)c12 | 3.2%

SMILES | inhibition
Cc1ccc(-c2nc(COC(=O)c3c(C)noc3C)cs2)cc1 | 0.5%
Cc1ccc(Cc2cncc(O)c2)cc1S(=O)(=O)O | -3.1%
CCCc1nc2ccccc2c(=O)n1NC(=O)c1c(O)c2ccccc2[nH]c1=O | 7.9%
CCn1cc(C(=O)NCC2COc3ccccc3O2)c2cc(OC)c(OC)cc2c1=O (centres undefined) | 2.4%
COc1ccc(NC(=O)c2c(C)oc3c2CCCC3)cc1 | 4.6%
CCCCOc1ccccc1/C=c1/sc2nc(-c3oc4ccccc4c3C)nn2c1=O | 2%
Cc1ccc(S(=O)(=O)N2CCN(Cc3cccc(C)c3O)CC2)cc1 | 6.3%
Cc1cc(C)cc(NC(=O)C2CCN(c3nc(C)cc(C)n3)CC2)c1 | 6.7%
Cn1c(=NC(=O)c2cnccn2)sc2ccccc21 | 5%
CCCc1cc(=O)n2[nH]c(SCc3ccccc3)nc2n1 | 5.4%
COc1cc2[nH]c(=S)n(CCN3CCCCC3C)c(=O)c2cc1OC (centres undefined) | -5%
COc1ccc(OC)c2sc(NC(=O)C3COc4ccccc4O3)nc12 (centres undefined) | 5.1%
COc1ccc2[nH]c(=O)c(CN(CC3CCCO3)C(=O)Nc3ccccc3)cc2c1 (centres undefined) | -4.5%
O=c1c2ccccc2[nH]c(=S)n1CCN1CCC(=C(c2ccc(F)cc2)c2ccc(F)cc2)CC1 | -4.7%
COCCCNC(=O)c1ccc(CNS(=O)(=O)c2ccc(NC(C)=O)cc2)cc1 | -2.5%
C=CCNc1nc(C)nc(OC)n1 | 4.4%
CCOC(=O)N1CCN(CC(=O)c2c(C)[nH]c3ccccc23)CC1 | -3.4%
C/C(=C\C(=O)c1ccc(Br)cc1)N1CCCCC1 | 0.7%
CCCCCCOC(=O)NCC(O)c1ccccc1 (centres undefined) | 3.5%
O=C(Cn1nnc(-c2ccc(CN3CCOCC3)cc2)n1)NC1CCCCC1 | 10.1%
CCCOc1ccc(-c2nc(N)n[nH]2)cc1 | -2.2%
Cc1ccccc1-n1nnc2c(=O)oc3ccccc3c21 | 7.5%
Cc1ccn2cc(C(=O)NC3CCN(Cc4ccccc4)CC3)nc2c1 | 4.5%
CC(C)(C)NC(=O)C(c1ccco1)N(Cc1ccc2c(c1)OCO2)C(=O)Cn1nnc2ccccc21 (centres undefined) | -2.7%
